The values below come from PubChem BioAssay (Tox21).

The structures appear in SMILES notation. “And” between values parts separate entries of the source, which are not always exact repeats. Identical values can stand only once. Results filed as inconclusive are left out. More than one record can exist for a structure, and the calls need not agree. The source made the active and inactive calls. Unless noted, the call rests on the fitted dose curve; in most records, active means well fitted curve in the direction sought with a large enough effect in the repeat runs; inconclusive means weak or mixed curves; inactive means no such curve, though single readings can be large; an effect the other way counts as inactive or inconclusive.

Assay [1] is described as follows: qHTS assay to identify small molecule antagonists of the glucocorticoid receptor (GR) signaling pathway - cell viability counter screen (AID 720693). Further: nearly all actives have a fitted effect of over 55% in size. In general terms: In qHTS, concentration-response curves come from the screen itself.
Assay [2] in a line: qHTS assay for identifying genotoxic compounds that show differential cytotoxicity against isogenic chicken DT40 cell lines with known DNA damage response pathways - Rev3 mutant cell line (AID 743014). Further: nearly all actives have a fitted effect of over 55% in size. Further: potency means the concentration at half of the fitted maximal effect.
Assay [3] in a line: qHTS assay for identifying genotoxic compounds that show differential cytotoxicity against isogenic chicken DT40 cell lines with known DNA damage response pathways - Rad54/Ku70 mutant cell line (AID 743015). Further: nearly all actives have a fitted effect of over 60% in size. Further: potency means the concentration at half of the fitted maximal effect.
Assay [4] in a line: qHTS assay to identify small molecule antagonists of the androgen receptor (AR) signaling pathway - cell viability counter screen (AID 743033; further: nearly all actives have a fitted effect of over 45% in size).
Assay [5] can be described thus: qHTS assay to identify small molecule antagonists of the androgen receptor (AR) signaling pathway using the MDA cell line - cell viability counter screen (AID 743041; further: nearly all actives have a fitted effect of over 45% in size). In a few lines:
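MDA-kb2 AR-luc cells (MMTV-luciferase, AR/GR responsive) treated with compounds plus R1881 agonist for 16 h at 37C. CellTiter-Fluor added at 15.5 h; fluorescence read after 30 min in the same wells.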

Assay [6] can be described thus: qHTS assay to identify small molecule antagonists of the thyroid receptor (TR) signaling pathway - cell viability counter screen (AID 743064). Further: nearly all actives have a fitted effect of over 50% in size. Further: potency means the concentration at half of the fitted maximal effect. In a few lines: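 GH3.TRE-Luc rat pituitary cells dosed after 4 hr plating, co-stimulated with T3 at 1 nM final, incubated 23.5 h at 37 C. Viability measured in the same wells by CellTiter-Fluor fluorescence after 30 min further at 37 C.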

Assay [7] can be described thus: qHTS assay to identify small molecule antagonists of the thyroid receptor (TR) signaling pathway (AID 743065). Further: nearly all actives have a fitted effect of over 55% in size. Further: potency means the concentration at half of the fitted maximal effect. In a few lines:
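GH3.TRE-Luc rat pituitary cells (two TREs driving luciferase) were dosed with compound, then stimulated with 1 nM T3 (final) for 23.5 h at 37 C. ONE-Glo luminescence was the read-out, with CellTiter-Fluor fluorescence as the cytotoxicity counter-screen.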

For assay [8], the system named is thyroid hormone receptor (rat, GH3 cells). As to the kind of experiment: qHTS assay to identify small molecule agonists of the thyroid receptor (TR) signaling pathway (AID 743066; calls by dose curve).
For assay [9], the target named is Estrogen receptor (Homo sapiens) (UniProt P03372). Kind of assay: qHTS assay to identify small molecule antagonists of the estrogen receptor alpha (ER-alpha) signaling pathway (AID 743069; active means well fitted curve in the direction sought with a large enough effect in the signal ratio in the repeat runs, not every such curve was filed as active; the % refers to the signal ratio). The method in brief:
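HEK293 ER-alpha-UAS-bla GripTite cells, held overnight in 2% charcoal-stripped FBS, 5,000 cells/well, preincubated 4 h, then compound plus 17beta-estradiol for 18 h at 37C. Beta-lactamase read by LiveBLAzer B/G FRET substrate, 2 h at room temperature.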

A short description of assay [10]: qHTS assay to identify small molecule antagonists of the estrogen receptor alpha (ER-alpha) signaling pathway - cell viability counter screen (AID 743074; calls by dose curve;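 further: HEK293 cells carrying ER-alpha-UAS-bla reporter stimulated with 17beta-estradiol; nearly all actives have a fitted effect of over 45% in size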).
The target in assay [11] is Estrogen receptor (Homo sapiens) (UniProt P03372). Kind of assay: qHTS assay to identify small molecule agonists of the estrogen receptor alpha (ER-alpha) signaling pathway (AID 743075; calls by dose curve).
For assay [12] the target is unchanged. As to the kind of experiment: qHTS assay to identify small molecule agonists of the estrogen receptor alpha (ER-alpha) signaling pathway using the BG1 cell line (AID 743079). Further: nearly all actives have a fitted effect of over 20% in size. Further: potency means the concentration at half of the fitted maximal effect.
Assay [13] in a line: qHTS assay to identify small molecule antagonists of the estrogen receptor alpha (ER-alpha) signaling pathway using the BG1 cell line (AID 743080; calls by dose curve;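 further: BG1 cells stimulated with 17beta-estradiol alongside compound; series mostly up to about 70 µM; nearly all actives have a fitted effect of over 25% in size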). The method in brief:
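Luminescence from a 4×ERE-luciferase reporter in BG1-Luc-4E2 cells served as read-out. Cells, pre-cultured 5 days in stripped-serum phenol-red-free medium, were exposed to compound with 17beta-estradiol co-stimulation for 21.5 h at 37 C.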

Assay [14] can be described thus: qHTS assay to identify small molecule antagonists of the estrogen receptor alpha (ER-alpha) signaling pathway using the BG1 cell line - cell viability counter screen (AID 743081).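 Further: compound given together with 17beta-estradiol as the ER stimulus; series mostly up to about 70 µM; nearly all actives have a fitted effect of over 45% in size.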
The target in assay [15] is Aromatase (Homo sapiens) (UniProt P11511). Kind of assay: qHTS assay to identify aromatase inhibitors (AID 743083). Further: nearly all actives have a fitted effect of over 55% in size. Further: potency means the concentration at half of the fitted maximal effect.
Aromatase (Homo sapiens), sequence (P11511 whole entry, looked up): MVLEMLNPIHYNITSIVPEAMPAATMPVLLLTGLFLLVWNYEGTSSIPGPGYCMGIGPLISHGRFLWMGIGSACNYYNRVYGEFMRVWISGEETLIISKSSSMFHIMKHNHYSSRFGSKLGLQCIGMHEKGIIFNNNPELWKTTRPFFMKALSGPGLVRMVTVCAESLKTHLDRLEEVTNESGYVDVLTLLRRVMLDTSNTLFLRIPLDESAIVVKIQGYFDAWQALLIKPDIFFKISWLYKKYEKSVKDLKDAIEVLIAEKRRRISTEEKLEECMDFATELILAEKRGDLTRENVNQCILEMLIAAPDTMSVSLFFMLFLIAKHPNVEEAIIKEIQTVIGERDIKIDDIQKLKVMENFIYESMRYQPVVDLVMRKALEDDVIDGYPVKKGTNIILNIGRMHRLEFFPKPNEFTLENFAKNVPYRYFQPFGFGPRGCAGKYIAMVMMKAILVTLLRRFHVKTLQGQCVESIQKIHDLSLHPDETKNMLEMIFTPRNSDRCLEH

Estrogen receptor (Homo sapiens), sequence (P03372 whole entry, looked up): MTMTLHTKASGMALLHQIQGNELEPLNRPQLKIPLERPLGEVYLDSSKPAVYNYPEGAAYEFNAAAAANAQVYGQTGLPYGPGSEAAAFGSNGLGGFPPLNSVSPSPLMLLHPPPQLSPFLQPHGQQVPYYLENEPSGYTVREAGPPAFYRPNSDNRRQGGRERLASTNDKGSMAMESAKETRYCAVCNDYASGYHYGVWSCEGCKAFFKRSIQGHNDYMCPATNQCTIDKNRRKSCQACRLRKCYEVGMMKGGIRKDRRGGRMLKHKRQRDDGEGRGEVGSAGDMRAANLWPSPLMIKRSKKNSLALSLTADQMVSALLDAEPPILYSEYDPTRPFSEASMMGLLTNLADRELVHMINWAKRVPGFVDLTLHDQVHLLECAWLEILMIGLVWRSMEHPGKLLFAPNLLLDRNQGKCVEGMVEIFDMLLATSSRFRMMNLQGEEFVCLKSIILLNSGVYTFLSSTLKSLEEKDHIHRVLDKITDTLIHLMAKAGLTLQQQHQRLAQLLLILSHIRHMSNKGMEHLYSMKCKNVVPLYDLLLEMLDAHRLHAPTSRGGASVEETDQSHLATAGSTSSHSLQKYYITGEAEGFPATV

As for `ClCCBr`, the result in [1], in assay [4], in assay [5], in [8] and in [14] was inactive. The Potency entry in assay [2], in [3], in [6], in assay [7], in assay [9] and in [10] was “inactive” each time. The Potency entry in assay [11], in assay [12], in [13] and in assay [15] was “inactive” each time.

Turning to `CCOP(OCC)OCC`, the molecule was classed as inactive in assay [1], in assay [4], in assay [5], in assay [8] and in [14]. The Potency entry in assay [2], in [3], in assay [6], in assay [7], in [9] and in [10] was “inactive” in each case. The Potency result in assay [11], in [12], in assay [13] and in assay [15] was “inactive” in each case.

For `CCCCN(CCCC)SN(C)C(=O)Oc1cccc2c1OC(C)(C)C2`, the outcome in assay [1], in assay [4], in assay [5] and in [14] was inactive. Also, the Potency in [2] is 48.6 µM (active); in [3], 30.6 µM (active); in assay [6], “inactive and 24.3 µM (active)”; in assay [7], 21.7 µM (active); in assay [12], “inactive and 54.5 µM (active)”. Moreover, the Potency entry in assay [10], in assay [11], in assay [13] and in assay [15] was “inactive” throughout.

Regarding `Cc1ccc(N)cc1N`, the molecule was called inactive in assay [1], in assay [4], in [5], in [8] and in assay [14]. The Potency in assay [3] was 17.2 µM (active). In addition, the Potency result in assay [6], in assay [7], in assay [9], in assay [10], in [11] and in [12] was “inactive” each time. Further, the Potency entry in assay [13] and in assay [15] was “inactive” each time.

For `Nc1ccc(Oc2ccc(N)cc2)cc1`, the outcome in assay [1], in assay [4], in [5] and in [14] was inactive. Also, the Potency result in assay [2], in [6] and in assay [10] was “inactive” throughout. Moreover, in assay [15], the Potency was 54.5 µM (active).

Turning to `CC(C)(C)OOC(C)(C)C`, the result in assay [1], in assay [4], in [5], in assay [8] and in assay [14] was inactive. For the same molecule, the Potency result in [2], in assay [3], in [7], in [9], in assay [10] and in [11] was “inactive” in each case. Further, the Potency result in assay [12], in assay [13] and in [15] was “inactive” throughout.

Turning to `CCc1cccc(C)c1N(C(=O)CCl)C(C)COC` (centres undefined), the molecule was classed as inactive in [1], in [4], in assay [5] and in assay [14]. For the same molecule, the Potency is 16.2 µM (active) and 12.2 µM (active) in assay [2]; 45.8 µM (active) and 17.2 µM (active) in assay [3]. In addition, the Potency result in [6] and in assay [10] was “inactive” each time.

Consider `CCOP(=S)(OCC)SCCSCC`, for which the result in [1], in assay [4], in [5], in assay [8] and in [14] was inactive. Also, the Potency entry in assay [3], in assay [6], in assay [7], in [10] and in assay [15] was “inactive” each time.

For `CC(C)OC(=O)Nc1ccccc1`, the outcome in assay [1], in assay [4], in [5], in assay [8] and in [14] was inactive. In addition, the Potency entry in assay [2], in [3], in [6], in assay [7], in assay [9] and in [10] was “inactive” each time. The Potency entry in assay [11], in assay [13] and in [15] was “inactive” throughout. Further, the Potency in assay [12] is 30.7 µM (active) and 54.5 µM (active).

As for `COC(=O)c1ccccc1C(=O)OC`, the call in [1], in assay [4], in [5], in assay [8] and in assay [14] was inactive. In addition, the Potency result in assay [2], in [3], in assay [6], in assay [7], in [9] and in assay [10] was “inactive” throughout. The Potency entry in [11], in assay [12], in assay [13] and in assay [15] was “inactive” in each case.

Consider `CC(Br)C(=O)O` (centres undefined), for which the result in assay [1], in assay [4], in assay [5], in assay [8] and in assay [14] was inactive. The Potency entry in [2], in assay [3], in assay [6], in assay [7], in assay [10] and in assay [11] was “inactive” in each case. The Potency entry in [12], in assay [13] and in assay [15] was “inactive” throughout.

Take `O=[N+]([O-])c1ccc(Oc2ccc(Cl)cc2Cl)cc1`: the molecule was classed as inactive in assay [1], in assay [4], in assay [5], in [8] and in assay [14]. Further, the Potency result in assay [2] was “inactive and 61.1 µM (active)”; in assay [3] it was 61.1 µM (active). Also, the Potency entry in assay [6], in [7], in assay [10] and in [15] was “inactive” each time.

Turning to `c1ccc2c(c1)Oc1ccccc1O2`, the result in [1], in assay [4], in assay [5], in assay [8] and in assay [14] was inactive. For the same molecule, the Potency result in assay [2], in assay [3], in [6], in [7], in assay [10] and in [15] was “inactive” throughout.

For the molecule `[O-][Cl+2]([O-])O`, the molecule was classed as inactive in [1], in assay [4], in [5] and in assay [14]. Also, the Potency result in assay [6], in [9], in assay [10], in assay [11], in assay [12] and in assay [13] was “inactive” each time. Further, in assay [15], the Potency result was “inactive”.

As to `CON(C)C(=O)Nc1ccc(Cl)c(Cl)c1`, the outcome in assay [1], in assay [4], in [5], in assay [8] and in assay [14] was inactive. The Potency result in assay [2], in assay [6], in [9], in assay [10], in assay [11] and in assay [12] was “inactive” each time. Moreover, the Potency entry in [15] was “inactive”. Besides, the Potency result in [3] was “inactive and 54.5 µM (active)”.

In the case of `CCCCCCCCCl`, the molecule was called inactive in [1], in assay [4], in [5], in [8] and in [14]. Also, the Potency entry in [2], in assay [3], in assay [6], in [7], in [9] and in [11] was “inactive” in each case. Further, the Potency entry in assay [12], in assay [13] and in [15] was “inactive” in each case.

As for `O=Cc1cccc(Oc2ccccc2)c1`, the outcome in assay [1], in assay [4], in assay [5], in assay [8] and in assay [14] was inactive. Moreover, the Potency result in assay [2], in [3], in assay [6], in assay [7], in assay [9] and in assay [10] was “inactive” in each case. The Potency entry in assay [11], in assay [13] and in assay [15] was “inactive” each time.

In the case of `CC(C)OC(=O)Nc1cccc(Cl)c1`, the outcome in assay [1], in assay [4], in [5], in [8] and in assay [14] was inactive. Besides, the Potency result in assay [2], in assay [3], in assay [6], in assay [7], in assay [9] and in assay [10] was “inactive” in each case. Further, the Potency result in [11], in assay [12] and in assay [15] was “inactive” throughout.

`CCNc1nc(NC(C)(C)C)nc(SC)n1`: the molecule was classed as inactive in assay [1], in assay [4], in [5], in assay [8] and in [14]. Besides, the Potency is 60.3 µM (active) in assay [2] and 54.5 µM (active) in [3]. The Potency result in [6], in [9], in [10], in assay [11], in assay [12] and in [13] was “inactive” each time. In addition, in assay [15], the Potency entry is “inactive”.

On to `CCCCCOC(=O)c1ccccc1C(=O)OCCCCC`, for which the molecule was classed as inactive in assay [1], in assay [4], in assay [5], in assay [8] and in assay [14]. Besides, the Potency entry in assay [2], in [3], in assay [6], in [7], in assay [9] and in assay [10] was “inactive” throughout. Also, the Potency result in assay [11], in assay [12], in [13] and in assay [15] was “inactive” each time.

Take `CC(C)(C)OOC(=O)c1ccccc1`: the molecule was classed as inactive in assay [1], in [4], in assay [5], in assay [8] and in assay [14]. Moreover, the Potency entry in assay [2], in assay [3], in assay [6], in assay [7], in assay [10] and in assay [15] was “inactive” each time.
